According to the supplement of paper PMC6853941:
A number with no mark means an inactive call.

Tested on: MCF10A
Experiment: perturbation Mahalanobis distance of morphological profile vs DMSO controls (Mahalanobis distance (SD units)); higher = stronger morphological change, active = 7 or more
Details: 72 h
Method: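 MCF10A cells were seeded onto drugs dispensed acoustically into 384-well plates, using one dose per drug chosen from its human peak plasma concentration, and incubated for 72 h at 37 °C. Cells were stained for DNA, tubulin and mitochondria and imaged; 78 CellProfiler features were extracted, plate-normalised and compared with DMSO wells.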

[1] = screen batch: Batch1_Mahalanobis_Distance
[2] = screen batch: Batch2_Mahalanobis_Distance

SMILES	perturbation Mahalanobis distance [1]	perturbation Mahalanobis distance [2]
CN(CCOc1ccc(CC2SC(=O)NC2=O)cc1)c1ccccn1 (centres undefined) [Rosiglitazone] (4.2 µM)	2.03	3.13
CCCc1nc(C(C)(C)O)c(C(=O)OCc2oc(=O)oc2C)n1Cc1ccc(-c2ccccc2-c2nn[nH]n2)cc1 [Olmesartan Medoxomil] (8.1 µM)	2.22	1.74
Nc1ccc(O)c(C(=O)O)c1 [Mesalazine] (39.2 µM)	3.41	2.94
OC(CCCN1CCCCC1)(c1ccccc1)c1ccccc1 [Diphenidol] (2.6 µM)	2.49	3.04
O=NN(CCCl)C(=O)NCCCl [Carmustine] (0.2 µM)	2.08	2.55
NC12CC3CC(CC(C3)C1)C2 [Amantadine] (19.85 µM)	2.66	3.87
CC(C)C(=O)Nc1ccc([N+](=O)[O-])c(C(F)(F)F)c1 [Flutamide] (27.2 µM)	4.39	6.63
Cc1ccccc1C(=O)Nc1ccc(C(=O)N2CCC[C@@H](O)c3cc(Cl)ccc32)c(C)c1 [Tolvaptan] (11.1 µM)	2.12	6.06
C[C@H](N[C@@H](CCc1ccccc1)C(=O)O)C(=O)N1CCC[C@H]1C(=O)O [Enalaprilat] (0.67 µM)	3.78	2.89
C[C@@H](O[C@@H]1OCCN(Cc2nc(=O)[nH][nH]2)[C@@H]1c1ccc(F)cc1)c1cc(C(F)(F)F)cc(C(F)(F)F)c1 [Aprepitant] (20.7 µM)	5.02	3.18
CNC1(C)C2CCC(C2)C1(C)C (centres undefined) [Mecamylamine] (3.6 µM)	2.25	3.11
O=C1OCCN1/N=C/c1ccc([N+](=O)[O-])o1 [Furazolidone] (22.2 µM)	3.46	3.27
C[C@@H]1CCC2[C@@H](C)[C@@H](O)O[C@@H]3OC4(C)CC[C@@H]1[C@@]23OO4 (some centres undefined) [Dihydroartemisinin] (13.2 µM)	10.7 (active)	16.7 (active)
CC12CCC(=O)C=C1C=CC1C2CCC2(C)C1CCC21CCC(=O)O1 (centres undefined) [Canrenone] (3 µM)	3.06	3.02
OC[C@H]1O[C@@H](n2cnc3c2NC=NC[C@H]3O)C[C@@H]1O [Pentostatin] (55.9 µM)	4.44	3.34
CCc1c2c(nc3ccc(O)cc13)-c1cc3c(c(=O)n1C2)COC(=O)[C@]3(O)CC [7-Ethyl-10-Hydroxy-Camptothecin] (16.78 µM)	2.85	2.55
NNC(=O)c1ccncc1 [Isoniazid] (73.5 µM)	6.37	2.59
COC(=O)C1=C(C)NC(C)=C(C(=O)OCC(C)C)C1c1ccccc1[N+](=O)[O-] (centres undefined) [Nisoldipine] (13 µM)	2.36	2.36
Cc1nnc(C(=O)NC(C)(C)C2=N/C(=C(\O)NCc3ccc(F)cc3)C(=O)C(=O)N2C)o1 [Raltegravir] (22.5 µM)	6.75	4.95
O=[N+]([O-])c1cnc(CO)n1CCO [Hydroxymetronidazole] (58.4 µM)	2.36	3.44
NC(=O)c1ncn([C@@H]2O[C@H](CO)[C@@H](O)[C@H]2O)n1 [Ribavirin] (75.3 µM)	5.79	11.4 (active)
CCCCN(CCCC)CCC(O)c1cc2c(Cl)cc(Cl)cc2c2cc(C(F)(F)F)ccc12 (centres undefined) [Halofantrine] (63.9 µM)	7.37 (active)	2.57
COc1cc(Cc2cnc(N)nc2N)cc(OC)c1OC [Trimethoprim] (43.1 µM)	4.35	3.85
CN(C)C(=N)N=C(N)N [Metformin] (38.4 µM)	1.76	1.8
CCN1CC(CCN2CCOCC2)C(c2ccccc2)(c2ccccc2)C1=O (centres undefined) [Doxapram] (66 µM)	2.26	2.47
COc1cc(N)c(Cl)cc1C(=O)NC1CCN(CCCOc2ccc(F)cc2)CC1OC (centres undefined) [Cisapride] (0.85 µM)	3.31	2.99
O=C1CN(/N=C/c2ccc(-c3ccc([N+](=O)[O-])cc3)o2)C(=O)N1 [Dantrolene] (23.9 µM)	2.62	3.85
